# PubChem BioAssay (NCATS)
# Several values for one entry are separate records, joined by “and”; a condition that tells them apart may be missing. Equal values may be shown once. Inconclusive results are not listed. Where a call stands in place of a potency, no number is given. A structure can be active in one record and inactive in another. Activity calls are given as the source filed them. Calls come from the whole dose curve; as a rule, active = well fitted curve in the direction sought with a large enough effect; inconclusive = small, poorly fitted or top-dose-only effect, or another doubt; inactive = no such curve, though single readings can be large; an effect the other way counts as inactive or inconclusive. Non-standard residues stand in square brackets, D forms with d. Residues, ends and D or L forms follow the SMILES beside them. *: point of attachment. Sta = CC(C)C[C@H](N)[C@@H](O)CC(=O)O; Isovaleryl = CC(C)CC(=O)*
# Key:
# [1] = molecular target: Glutathione peroxidase 1 (Homo sapiens) (UniProt P07203); experiment: Primary qHTS Assay for Inhibitors of Recombinant Selenoprotein Glutathione Peroxidase 1 (GPX1) (AID 1845191); note: nearly all actives have a fitted effect of over 65% in size; note: potency is the fitted concentration of half-maximal effect
# Chain of Glutathione peroxidase 1 (Homo sapiens) (P07203 whole entry, looked up): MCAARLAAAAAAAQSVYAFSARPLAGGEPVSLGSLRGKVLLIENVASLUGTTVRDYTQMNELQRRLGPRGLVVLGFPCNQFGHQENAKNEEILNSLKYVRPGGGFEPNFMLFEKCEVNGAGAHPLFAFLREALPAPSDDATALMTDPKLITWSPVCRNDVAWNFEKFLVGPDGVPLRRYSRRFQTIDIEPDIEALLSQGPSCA
# How it was run: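 GR-coupled assay: compounds preincubated 30 min at room temperature with GPX1, then reaction started with CHP; final 10 nM GPX1, 1 mM GSH, 0.5 mM CHP, 0.5 mM NADPH, 100 nM GR, 0.01% BSA, pH 7.5 Tris buffer. NADPH fluorescence (340/450 nm) read at 0 and 15 min.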
# [2] = molecular target: Phospholipid hydroperoxide glutathione peroxidase GPX4 (Homo sapiens) (UniProt P36969); experiment: Primary qHTS Assay for Inhibitors of Recombinant Selenoprotein Glutathione Peroxidase 4 (GPX4) (AID 1845192); note: nearly all actives have a fitted effect of over 65% in size; note: potency is the fitted concentration of half-maximal effect
# Chain of Phospholipid hydroperoxide glutathione peroxidase GPX4 (Homo sapiens) (P36969 whole entry, looked up): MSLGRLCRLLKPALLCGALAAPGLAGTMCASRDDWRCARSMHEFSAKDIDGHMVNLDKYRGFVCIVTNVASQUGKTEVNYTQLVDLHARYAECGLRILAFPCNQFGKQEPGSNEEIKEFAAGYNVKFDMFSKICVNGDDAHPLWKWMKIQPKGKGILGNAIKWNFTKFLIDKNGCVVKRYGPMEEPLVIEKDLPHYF
# How it was run: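 GR-coupled assay: recombinant GPX4 preincubated 30 min with compound at room temperature; final 200 nM GPX4, 1 mM GSH, 0.5 mM cumene hydroperoxide, 0.5 mM NADPH, 100 nM GR, 0.01% BSA, pH 7.5 Tris. NADPH fluorescence (340/450 nm) read at 0 and 15 min.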
# [3] = Quantitative High-Throughput drug screen in 47 multiple myeloma cell lines against the NCATS MIPE library collection: FR4_PLB cell viability assay (AID 1918924; note: nearly all actives have a fitted effect of over 35% in size; note: potency is the fitted concentration of half-maximal effect)
# How it was run: (§1)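 Myeloma cell lines, 500 cells per well, exposed to MIPE 4.0 library compounds for 48 h at 37C, 5% CO2. Viability from ATP by CellTiter-Glo luminescence; normalised to DMSO (100%) and media-only (0%) wells.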
# [4] = Quantitative High-Throughput drug screen in 47 multiple myeloma cell lines against the NCATS MIPE library collection: AMO1_DSMZ cell viability assay (AID 1918927; note: nearly all actives have a fitted effect of over 30% in size; note: potency is the fitted concentration of half-maximal effect)
# How it was run: (§2)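 CellTiter-Glo ATP luminescence gave viability after 48 h compound treatment at 37C of 500 multiple myeloma cells per well. Normalisation used DMSO-only wells as 100% and media-only wells as 0% viability; primary qHTS of approved and investigational drugs.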
# [5] = Quantitative High-Throughput drug screen in 47 multiple myeloma cell lines against the NCATS MIPE library collection: ARD_JJKsccE7 cell viability assay (AID 1918929; note: potency is the fitted concentration of half-maximal effect)
# How it was run: as §2
# [6] = Quantitative High-Throughput drug screen in 47 multiple myeloma cell lines against the NCATS MIPE library collection: Karpas620_DSMZ cell viability assay (AID 1918959); note: nearly all actives have a fitted effect of over 30% in size; note: potency is the fitted concentration of half-maximal effect
# How it was run: as §1
# [7] = Quantitative High-Throughput drug screen in 47 multiple myeloma cell lines against the NCATS MIPE library collection: KMM1_JCRB cell viability assay (AID 1918960); note: nearly all actives have a fitted effect of over 30% in size; note: potency is the fitted concentration of half-maximal effect
# How it was run: (§3)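 Here, 48 h treatment with MIPE 4.0 agents at 37 °C preceded an ATP luminescence read. Plating density was 500 cells per well.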
# [8] = Quantitative High-Throughput drug screen in 47 multiple myeloma cell lines against the NCATS MIPE library collection: JIM3_ECACC cell viability assay (AID 1918963; note: nearly all actives have a fitted effect of over 35% in size; note: potency is the fitted concentration of half-maximal effect)
# How it was run: as §1
# [9] = Quantitative High-Throughput drug screen in 47 multiple myeloma cell lines against the NCATS MIPE library collection: INA6_PLB cell viability assay (AID 1918965; note: nearly all actives have a fitted effect of over 55% in size; note: potency is the fitted concentration of half-maximal effect)
# How it was run: as §1
# [10] = Quantitative High-Throughput drug screen in 47 multiple myeloma cell lines against the NCATS MIPE library collection: JJN3_DSMZ cell viability assay (AID 1918966; note: nearly all actives have a fitted effect of over 50% in size; note: potency is the fitted concentration of half-maximal effect)
# How it was run: as §2
# [11] = Quantitative High-Throughput drug screen in 47 multiple myeloma cell lines against the NCATS MIPE library collection: H1112_PLB cell viability assay (AID 1918967; note: nearly all actives have a fitted effect of over 30% in size; note: potency is the fitted concentration of half-maximal effect)
# How it was run: as §2
# [12] = Quantitative High-Throughput drug screen in 47 multiple myeloma cell lines against the NCATS MIPE library collection: EJM_DSMZ cell viability assay (AID 1918926; note: nearly all actives have a fitted effect of over 30% in size; note: potency is the fitted concentration of half-maximal effect)
# How it was run: as §2
# [13] = Quantitative High-Throughput drug screen in 47 multiple myeloma cell lines against the NCATS MIPE library collection: ARP1_JJKsccF8 cell viability assay (AID 1918928; note: nearly all actives have a fitted effect of over 40% in size; note: potency is the fitted concentration of half-maximal effect)
# How it was run: as §3
# [14] = Quantitative High-Throughput drug screen in 47 multiple myeloma cell lines against the NCATS MIPE library collection: Karpas25_ECACC cell viability assay (AID 1918968; note: nearly all actives have a fitted effect of over 35% in size; note: potency is the fitted concentration of half-maximal effect)
# How it was run: as §2
# [15] = Quantitative High-Throughput drug screen in 47 multiple myeloma cell lines against the NCATS MIPE library collection: KHM11_PLB cell viability assay (AID 1918962); note: nearly all actives have a fitted effect of over 35% in size; note: potency is the fitted concentration of half-maximal effect
# How it was run: as §1
# [16] = Quantitative High-Throughput drug screen in 47 multiple myeloma cell lines against the NCATS MIPE library collection: Delta47_JCRB cell viability assay (AID 1918925; note: nearly all actives have a fitted effect of over 45% in size; note: potency is the fitted concentration of half-maximal effect)
# How it was run: as §2
# [17] = Quantitative High-Throughput drug screen in 47 multiple myeloma cell lines against the NCATS MIPE library collection: Karpas417_ECACC cell viability assay (AID 1918961); conditions: Karpas417 myeloma viability, CellTiter-Glo ATP luminescence, 48 h; viability (% of DMSO): at 45.8 µM (top of the series); note: potency is the fitted concentration of half-maximal effect
# How it was run: as §1
# [18] = Quantitative High-Throughput drug screen in 47 multiple myeloma cell lines against the NCATS MIPE library collection: JIM1_ECACC cell viability assay (AID 1918964; note: potency is the fitted concentration of half-maximal effect)
# How it was run: as §2
# [19] = Primary fluorescence-based thiol-reactive (MSTI) qHTS assay for identification of artifact compounds. (AID 1845221);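 note: thiol-reactive compounds lower the probe fluorescence signal; nearly all actives have a fitted effect of over 65% in size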
# How it was run: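 Reactivity toward the thiol probe MSTI (4 uM) is scored by fluorescence at Ex/Em 525/598 nm after 1 h at room temperature. Acetyl-MSTI and MSTI define the activity scale.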
# [20] = Primary redox qHTS assay for identification of artifact compounds. (AID 1845223)
# How it was run: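 Amplex Red (25 uM) and HRP (250 mU/mL) in HBSS, with compounds for 15 min, then 250 uM DTT for 30 min, room temperature, dark. Fluorescence 525/598 nm read; normalized to DMSO and 10 uM DA3003; Hill fit.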
SMILES,Potency [1],Potency [2],Potency [3],Potency [4],Potency [5],Potency [6],Potency [7],Potency [8],Potency [9],Potency [10],Potency [11],Potency [12],Potency [13],Potency [14],Potency [15],Potency [16],Potency [17],Potency [18],Potency [19],outcome [20]
Clc1ccc2c(N3CCN(CCCN4CCN(c5ccnc6cc(Cl)ccc56)CC4)CC3)ccnc2c1,inactive,inactive,inactive,inactive,inactive,inactive,inactive,inactive,inactive,inactive,inactive,,,,,,,,,
CCOc1cc(CC(=O)N[C@@H](CC(C)C)c2ccccc2N2CCCCC2)ccc1C(=O)O,inactive,inactive,inactive,,inactive,,,inactive,,,inactive,inactive,inactive,inactive,,,,,,
CN1CCC(=C2c3ccccc3CCc3sccc32)CC1,inactive,inactive,inactive,,,,,,,,inactive,inactive,inactive,,,,,,,
Nc1ncn([C@H]2C[C@H](O)[C@@H](CO)O2)c(=O)n1,inactive,inactive,inactive,,0.418 µM (active),0.132 µM (active),0.296 µM (active),,,,,inactive,,4.69 µM (active),inactive,,,,,
Cc1c(OCC(F)(F)F)ccnc1CS(=O)c1nc2ccccc2[nH]1 (centres undefined),inactive,4.53 µM (active),inactive,,,inactive,20.9 µM (active),16.6 µM (active),,2.64 µM (active),20.9 µM (active),inactive,inactive,,,,,,,
COC(=O)C1=C(C)NC(C)=C(C(=O)OC(C)C)C1c1cccc2nonc12 (centres undefined),inactive,inactive,,inactive,inactive,inactive,inactive,,,,3.32 µM (active),inactive,inactive,5.26 µM (active),,2.96 µM (active),inactive,inactive,,
CC(=O)N1CCN(c2ccc(OC[C@H]3CO[C@](Cn4ccnc4)(c4ccc(Cl)cc4Cl)O3)cc2)CC1,inactive,inactive,,7.43 µM (active),,5.26 µM (active),5.26 µM (active),11.8 µM (active),,,8.33 µM (active),8.33 µM (active),,,,18.7 µM (active),,inactive,,
Cc1cc(Cl)ccc1OCCCC(=O)NO,inactive,inactive,,,20.9 µM (active),,,9.35 µM (active),,0.372 µM (active),7.43 µM (active),0.296 µM (active),,2.96 µM (active),11.8 µM (active),2.96 µM (active),,,,
COc1cc2nc(N3CCN(C(=O)C4CCCO4)CC3)nc(N)c2cc1OC (centres undefined),inactive,inactive,,,,inactive,,inactive,,inactive,inactive,inactive,,inactive,inactive,inactive,,,,
CCCOc1ccc2nc(NC(=O)OC)[nH]c2c1,inactive,inactive,inactive,0.001 µM (active),0.001 µM (active),,,0.0066 µM (active),0.0105 µM (active),5.26 µM (active),,,,0.105 µM (active),,,,,,
O=C(NC(Cc1cc(=O)[nH]c2ccccc12)C(=O)O)c1ccc(Cl)cc1 (centres undefined),inactive,inactive,inactive,,inactive,,,,,9.35 µM (active),inactive,4.69 µM (active),inactive,,,,inactive,,,
O=c1cc(N2CCOCC2)oc2c(-c3ccccc3)cccc12,inactive,inactive,16.6 µM (active),inactive,inactive,inactive,inactive,,,16.6 µM (active),,,18.7 µM (active),7.43 µM (active),,,,,,
O=C(NCCO[N+](=O)[O-])c1cccnc1,inactive,inactive,inactive,,inactive,inactive,inactive,inactive,,inactive,inactive,inactive,inactive,,,,,inactive,,
O=C(c1ccccc1)c1ccc2n1CCC2C(=O)O (centres undefined),inactive,inactive,inactive,,inactive,inactive,inactive,16.6 µM (active),10.5 µM (active),,13.2 µM (active),2.35 µM (active),,,8.33 µM (active),,inactive,,,
CC(C)CC(=O)N[C@H](C(=O)N[C@H](C(=O)N[C@@H](CC(C)C)[C@@H](O)CC(=O)N[C@@H](C)C(=O)N[C@@H](CC(C)C)[C@@H](O)CC(=O)O)C(C)C)C(C)C (Isovaleryl-VV[Sta]A[Sta]-OH),inactive,inactive,inactive,,inactive,inactive,inactive,inactive,,inactive,,inactive,inactive,,inactive,,inactive,inactive,,
CN(C)C(=O)COC(=O)Cc1ccc(OC(=O)c2ccc(N=C(N)N)cc2)cc1,inactive,inactive,inactive,,,7.43 µM (active),,,,,14.8 µM (active),,inactive,,0.662 µM (active),,,,,
CN(C)[C@@H](CCOc1cccc2ccccc12)c1ccccc1,inactive,inactive,18.7 µM (active),,,inactive,,,18.7 µM (active),,18.7 µM (active),,26.4 µM (active),,,,,inactive,,
Oc1ccc(-c2nc(-c3ccc(F)cc3)c(-c3ccncc3)[nH]2)cc1,inactive,inactive,,inactive,inactive,inactive,inactive,14.8 µM (active),14.8 µM (active),9.35 µM (active),8.33 µM (active),,,7.43 µM (active),,5.9 µM (active),,,,
CC1Cc2ccccc2N1NC(=O)c1ccc(Cl)c(S(N)(=O)=O)c1 (centres undefined),inactive,inactive,inactive,,,inactive,,inactive,,,inactive,inactive,inactive,inactive,,,,,,
O=C(NCC1CCCCN1)c1cc(OCC(F)(F)F)ccc1OCC(F)(F)F (centres undefined),inactive,inactive,,3.32 µM (active),3.72 µM (active),1.32 µM (active),2.64 µM (active),8.33 µM (active),13.2 µM (active),inactive,8.33 µM (active),inactive,,9.35 µM (active),9.35 µM (active),8.33 µM (active),0.0743 µM (active),1.87 µM (active),,
O=c1c(O)c(-c2ccc(O)cc2O)oc2cc(O)cc(O)c12,inactive,inactive and 10.1 µM (active),inactive,,inactive,,inactive,inactive,,,inactive,inactive,inactive,,inactive,,inactive,,,
CC(C)[N+]1(C)[C@@H]2CC[C@H]1CC(OC(=O)C(CO)c1ccccc1)C2 (some centres undefined),inactive,inactive,inactive,,,,,inactive,,inactive,inactive,inactive,inactive,,,,,,,
O=c1c(O)c(-c2cc(O)c(O)c(O)c2)oc2cc(O)cc(O)c12,inactive,inactive,,inactive,inactive,inactive,inactive,inactive,,20.9 µM (active),inactive,inactive,,,inactive,inactive,,,,
Nc1cccc2c1CN(C1CCC(=O)NC1=O)C2=O (centres undefined),inactive,inactive,inactive,,,inactive,inactive,inactive,,1.71 µM (active),inactive,inactive,inactive,4.81 µM (active),,,,,,
CN1C(C(=O)Nc2ccccn2)=C(O)c2sccc2S1(=O)=O,inactive,inactive,inactive,,,inactive,inactive,inactive,,,inactive,inactive,inactive,inactive,inactive,,,inactive,,
CCCCN(CCCC)CCC(O)c1cc2c(Cl)cc(Cl)cc2c2cc(C(F)(F)F)ccc12 (centres undefined),inactive,inactive,20.9 µM (active),,inactive,inactive,,,,,,0.264 µM (active),inactive,,,,,,,
CC(C)[C@H](N)C(=O)OCCOCn1cnc2c(=O)[nH]c(N)nc21,inactive,inactive,,26.4 µM (active),inactive,inactive,,inactive,,inactive,inactive,inactive,inactive,,,,,,,
O=C(CS(=O)Cc1ccco1)NCC=CCOc1cc(CN2CCCCC2)ccn1 (centres undefined),,,inactive,inactive,inactive,,inactive,inactive,,,inactive,inactive,,,,,,inactive,,
COCCCOc1ccnc(CS(=O)c2nc3ccccc3[nH]2)c1C (centres undefined),inactive and 14.3 µM (active),,inactive,inactive,inactive,inactive,inactive,inactive,inactive,,inactive,inactive,,,inactive,inactive,inactive,,inactive,inactive
